# Screening data from PubChem BioAssay.
# In the library only some 1.4% were active in any assay of this set; here they are far more common.
# p-CIP stab down: p/CIP-EGFP fusion destabilizers, primary screen, fluorescence, F442A cells | decrease of EGFP signal, % at 10 µM | AID 1984, 2009 | 16 h | hit rate 0.01% among 290,000 | Q05BA5;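 active means EGFP signal decrease of at least 30% at 10 µM or well 3 SD below plate mean, unless failing retest; inactive means the rest, including hits failing retest or dose response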
# OPRM1-OPRD1 ag: agonists of OPRM1-OPRD1 heterodimerization, primary screen, cell-based, luminescence. cells. activation, % at 9.3 µM. hit rate 0.3% among 340,000. AID 504326, 2011; in the data active means activation above about 18%;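 further: 0% = vehicle-treated cells and 100% = reference agonist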
# MOR-DOR inv ag: inverse agonists of MOR-DOR heterodimerization, primary screen, cell-based, luminescence. inhibition, % at 9.3 µM. AID 504357, 2011. hit rate 0.21% among 340,000. cell-based MOR-DOR heterodimer luminescence, inverse agonism; in the data active means inhibition above about 22%, passing the limit was not always enough;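 further: 0% = cells with DMSO and 100% = wells without cells with DMSO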
# HTR5A ag ctr: HTR5A agonists in luminescence cell assay, primary screen, counter-screen for OPRM1-OPRD1 heterodimer agonist project, full-deck HTS; 5-hydroxytryptamine receptor 5A (Homo sapiens), P47898; activation, % at 9.3 µM; cell-based; hit rate 0.61% among 340,000; in the data active means activation mostly above about 9.5%, no sharp cut-off; inactive means mostly below about 7.6%;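 further: 0% = cells with vehicle only and 100% = reference agonist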
# Target sequence (P47898 whole entry, looked up): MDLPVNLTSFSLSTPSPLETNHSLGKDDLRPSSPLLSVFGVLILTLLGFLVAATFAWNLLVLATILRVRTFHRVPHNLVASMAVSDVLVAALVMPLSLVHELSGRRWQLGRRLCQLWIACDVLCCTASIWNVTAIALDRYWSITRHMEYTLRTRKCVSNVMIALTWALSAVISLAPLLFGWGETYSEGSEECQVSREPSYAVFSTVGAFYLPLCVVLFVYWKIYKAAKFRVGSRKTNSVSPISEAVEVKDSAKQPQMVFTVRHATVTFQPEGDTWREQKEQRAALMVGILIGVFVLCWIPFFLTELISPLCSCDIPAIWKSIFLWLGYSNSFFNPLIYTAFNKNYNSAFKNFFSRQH
# beta cell repl: inducers of MIN6 beta-cell proliferation, primary screen, ATP luminescence, uHTS | MIN6 cells proliferation, ATPlite luminescence, 48 h; cells starved in 0.2% serum; 100% = growth in 10% serum | proliferation, % at 10 µM | hit rate 0.29% among 330,000 | AID 2380, 2010;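 active means compounds whose signal lies at least 3.5 SD above the mean of all wells on their plate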;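 further: 0% = DMSO-treated cells in low-serum medium and 100% = 10% serum control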
# HTR5A inv ctr: HTR5A inverse agonists in luminescence cell assay, primary screen, counter-screen for OPRM1-OPRD1 heterodimer inverse agonist project, full-deck HTS | AID 504634, 2011 | hit rate 0.083% among 340,000 | 5-hydroxytryptamine receptor 5A (Homo sapiens), P47898 | HTR5A cell line, inverse agonism | inhibition, % at 9.3 µM; in the data active means inhibition mostly above about 23%, no sharp cut-off; inactive means mostly below about 18%;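 further: 0% = cells with DMSO and 100% = no-cell wells with DMSO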
# MOR-DOR inv conf: inverse agonists of MOR-DOR heterodimerization, confirmation, cell-based, luminescence. shares compounds with MOR-DOR inv ag. cells expressing OPRM1/OPRD1 heterodimer. inhibition, % at 9.3 µM. hit rate 20% among 580. AID 504900, 2011; in the data active means inhibition above about 32%;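 further: 0% = cells with DMSO and 100% = wells lacking cells with DMSO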
# HTR5A inv count: HTR5A inverse agonists, counter-screen for OPRM1-OPRD1 inverse agonist project, cell-based, luminescence; HTR5A-expressing cells, inverse agonism; shares compounds with MOR-DOR inv ag; inhibition, % at 9.3 µM; 580 tested, under 10 active; call rule not given here;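 further: 0% = cells with DMSO and 100% = no-cell wells with DMSO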
# * marks the source's active call; other numbers are inactive results; i = inactive; x = no result given.
SMILES,p-CIP stab down,OPRM1-OPRD1 ag,MOR-DOR inv ag,HTR5A ag ctr,beta cell repl,HTR5A inv ctr,MOR-DOR inv conf,HTR5A inv count
O=C1NCC(Nc2ccccc2Cl)C(=O)N1 (stereo unspecified),x,-3,14,0,x,-2,x,x
O=CN1Cc2[nH]c3ccccc3c2N(c2ccc(Cl)cc2)C1=O,-5,-9,44*,3,-3,-8,16,-3
Cc1ccc(C(=O)COC(=O)CN2C(=O)C3CC=CCC3C2=O)cc1[N+](=O)[O-] (stereo unspecified),-1,-9,50*,-4,-3,1,48*,20
O=C(c1ccc(Cn2c(=O)[nH]c3ccccc3c2=O)cc1)N1CCN(c2ccccn2)CC1,1,0,2,12,-3,-36,x,x
CC(C)c1ccc(NC2(C#N)C(=O)Nc3ccccc32)cc1 (stereo unspecified),2,-10,59*,-3,2,3,-13,-19
O=C(CCS(=O)(=O)c1ccccc1Cl)NC1CCCCCC1,x,-2,8,0,2,0,x,x
Cc1ccc(C(=O)NNC(=O)C(NC(=O)c2cccc(C)c2)C(C)C)cc1 (stereo unspecified),x,-1,3,-5,5,12,x,x
COc1cc([N+](=O)[O-])cc(/C=N/NC(=O)c2ccc(C)nc2)c1O,9,-4,22*,-2,0,8,i,-30
Cc1ccc(SC[C@H](C)CN2CC[C@H](C(C)(C)C)CCC2=O)cc1,5,0,0,2,-5,2,x,x
CC/C(C)=N\N=C\c1c(O)n(CC)c2cc(C3=NNC(=O)CC3)ccc12,-2,-7,31*,-5,-1,21,50*,15
O=C(CN1C(=O)C(=O)c2ccccc21)c1ccccc1,4,-11,52*,-5,-3,19,-163,-19
CC(=O)N(/N=C1\Sc2ccccc2C1=O)c1cccc(C)c1,-31,-11,53*,-14,-4,31,44*,-7
O=C1C(=O)N(CCN2CCCCC2)c2ccccc21,6,-13,72*,-5,-2,25,74*,4
COc1cc(OC)cc(C(=O)NNC(=S)Nc2ccc(S(N)(=O)=O)cc2)c1,4,-7,34*,4,-1,-16,-2,-7
CCOc1[nH]n(-c2ccccc2)c(=O)c1C=Nc1ccc(C)cc1,-3,-1,6,-1,4,-7,x,x
CCc1ccc(S(=O)(=O)/N=C2\C=C(NS(=O)(=O)c3ccccc3)C(=O)c3ccccc32)cc1,-10,-6,26,-5,-7,19,x,x
CC(=O)Nc1ccccc1C(=O)C(=O)O,7,-7,37*,-3,1,7,-6,-4
O=C(CN1C(=O)C2C3C=CC(C3)C2C1=O)OCC(=O)c1ccc(Cl)c([N+](=O)[O-])c1 (stereo unspecified),3,-14,78*,-8,-7,21,84*,19
O=CN/C=C/c1cccc(O)c1,x,-4,17,0,x,-1,x,x
Cc1ccc(C(=O)COC(=O)CCN2C(=O)C3C4CCC(C4)C3C2=O)cc1[N+](=O)[O-] (stereo unspecified),1,-10,55*,-6,-2,21,48*,21
